This is an account of results in PubChem BioAssay (EPA / NIEHS).

The source made the active and inactive calls. The calls were made as follows: active = hit-call score of the fitted dose curve at least 0.9, where 1 is the maximum; inactive = score below 0.9.

What all share (conditions): mRNA level, 48 h; actives raise or lower the signal
Read-out in one experiment: MYC, MYC (gene 4609)
The experiment in a line: LTEA_HepaRG_MYC: Life Technologies and Expression Analysis (LTEA) Assay for MYC using HepaRG (AID 2283518). The procedure, abridged: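 Cells are thawed, plated and cultured 48 h, then treated for 48 h with test chemicals (eight half-log concentrations from 100 uM, 0.5% DMSO vehicle). RNA is isolated and MYC expression quantified by qRT-PCR against three housekeeping genes.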

Read-out in experiment [1]: matrix metalloproteinase-3 (MMP3), MMP3 (gene 4314)
Put plainly: LTEA_HepaRG_MMP3: Life Technologies and Expression Analysis (LTEA) Assay for matrix metalloproteinase-3 (MMP3) using HepaRG (AID 2283519). Summed up: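 Differentiated human HepaRG cells, plated 48 h on collagen I, were exposed in duplicate for 48 h in serum-free induction medium to eight half-log concentrations up to 100 uM in 0.5% DMSO. MMP3 mRNA was quantified by TaqMan qRT-PCR, normalised to ACTB, GAPDH and POLR2A.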

Read-out in experiment [2]: Paternally Expressed 10 (PEG10), PEG10 (gene 23089)
The experiment in a line: LTEA_HepaRG_PEG10: Life Technologies and Expression Analysis (LTEA) Assay for Paternally Expressed 10 (PEG10) using HepaRG (AID 2283520). The procedure, abridged: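 HepaRG, 48 h post-plating → serum-free induction medium → 48 h chemical exposure (duplicate, 8-pt, max 100 uM, half-log, 0.5% DMSO) → lysis in RLT → TaqMan qRT-PCR for PEG10, ACTB/GAPDH/POLR2A normalisation.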

Read-out in experiment [3]: Protein phosphatase 2A (PPP2R4), PTPA (gene 5524)
The experiment in a line: LTEA_HepaRG_PPP2R4: Life Technologies and Expression Analysis (LTEA) Assay for Protein phosphatase 2A (PPP2R4) using HepaRG (AID 2283522). Summed up:
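Readout is PPP2R4 transcript level by microfluidic qRT-PCR after 48 h chemical treatment of human HepaRG liver cells. Concentrations spanned 100 uM downward in half-log steps; gain or loss of signal was fitted relative to DMSO.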

Read-out in experiment [4]: Phosphatase and tensin (PTEN), PTEN (gene 5728)
The experiment in a line: LTEA_HepaRG_PTEN: Life Technologies and Expression Analysis (LTEA) Assay for Phosphatase and tensin (PTEN) using HepaRG (AID 2283523). Summed up:
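Differentiated human HepaRG cells, plated 48 h then switched to serum-free induction medium, were exposed in duplicate for 48 h to eight half-log concentrations up to 100 uM in 0.5% DMSO. PTEN mRNA measured by TaqMan qRT-PCR, normalized to ACTB/GAPDH/POLR2A, bidirectional fit versus DMSO.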

Read-out in experiment [5]: Pyruvate Dehydrogenase Kinase 4 (PDK4), PDK4 (gene 5166)
The experiment in a line: LTEA_HepaRG_PDK4: Life Technologies and Expression Analysis (LTEA) Assay for Pyruvate Dehydrogenase Kinase 4 (PDK4) using HepaRG (AID 2283525). The procedure, abridged:
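Differentiated human HepaRG cells, pre-cultured 48 h, were exposed in duplicate for 48 h in serum-free induction medium to eight half-log concentrations up to 100 uM in 0.5% DMSO. PDK4 mRNA was quantified by qRT-PCR, normalized to ACTB, GAPDH and POLR2A, bidirectional fitting versus DMSO.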

Read-out in experiment [6]: NAD(P)H dehydrogenase [quinone] 1 (NQO1), NQO1 (gene 1728)
Put plainly: LTEA_HepaRG_NQO1: Life Technologies and Expression Analysis (LTEA) Assay for NAD(P)H dehydrogenase [quinone] 1 (NQO1) using HepaRG (AID 2283526). The procedure, abridged:
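HepaRG, 48 h post-plating → serum-free induction medium → test chemical 48 h (duplicate, 100 uM top, half-log x8, 0.5% DMSO) → RNA isolation → qRT-PCR, ACTB/GAPDH/POLR2A normalization; bidirectional curve fit vs DMSO baseline.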

Read-out in experiment [7]: Nuclear factor erythroid 2-related factor 2 (Homo sapiens) (UniProt Q16236)
Put plainly: LTEA_HepaRG_NFE2L2: Life Technologies and Expression Analysis (LTEA) Assay for Nuclear factor erythroid 2-related factor 2 (NFE2L2) Transcription Factor using HepaRG (AID 2283527). Summed up:
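Differentiated human HepaRG cells in serum-free induction medium were exposed for 48 h to eight concentrations (top 100 uM, half-log dilutions, 0.5% DMSO), in duplicate. NFE2L2 mRNA was quantified by TaqMan qRT-PCR, normalized to ACTB, GAPDH and POLR2A, with bidirectional fitting versus DMSO.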

Read-out in experiment [8]: succinate dehydrogenase complex iron sulfur subunit B (SDHB), SDHB (gene 6390)
Put plainly: LTEA_HepaRG_SDHB: Life Technologies and Expression Analysis (LTEA) Assay for succinate dehydrogenase complex iron sulfur subunit B (SDHB) using HepaRG (AID 2283528). The procedure, abridged: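 SDHB transcript level read by TaqMan qRT-PCR, housekeeping-normalised (ACTB, GAPDH, POLR2A), after 48 h chemical treatment of plated HepaRG cells; eight concentrations top 100 uM, half-log steps, 0.5% DMSO, duplicates; fitted both directions against DMSO.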

Read-out in experiment [9]: Signal transducer and activator of transcription 3 (Homo sapiens) (UniProt P40763)
Put plainly: LTEA_HepaRG_STAT3: Life Technologies and Expression Analysis (LTEA) Assay for Signal transducer and activator of transcription (STAT3) using HepaRG (AID 2283529). The procedure, abridged:
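Differentiated human HepaRG cells in serum-free induction medium were exposed in duplicate for 48 h to eight half-log concentrations up to 100 uM in 0.5% DMSO. STAT3 mRNA was quantified by TaqMan qRT-PCR, normalized to ACTB, GAPDH and POLR2A, and fitted bidirectionally against DMSO.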

Read-out in experiment [10]: solute carrier (SLCO1B1), SLCO1B1 (gene 10599)
Put plainly: LTEA_HepaRG_SLCO1B1: Life Technologies and Expression Analysis (LTEA) Assay for solute carrier (SLCO1B1) using HepaRG (AID 2283530). Summed up:
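Gain or loss of SLCO1B1 mRNA is fitted against the 0.5% DMSO vehicle in human HepaRG liver cells treated 48 h at up to 100 uM in half-log steps. Expression comes from qRT-PCR normalized to endogenous controls.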

Read-out in experiment [11]: sulfotransferase 2A1 (SULT2A1), SULT2A1 (gene 6822)
The experiment in a line: LTEA_HepaRG_SULT2A1: Life Technologies and Expression Analysis (LTEA) Assay for sulfotransferase 2A1 (SULT2A1) using HepaRG (AID 2283531). Summed up:
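Cells were plated and cultured 48 h, switched to serum-free induction medium, then dosed in duplicate for 48 h (8 concentrations, max 100 uM). RNA was isolated and SULT2A1 expression measured by qRT-PCR; gain or loss of signal fitted relative to DMSO.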

Read-out in experiment [12]: Transforming Growth Factor (TGFA), TGFA (gene 7039)
The experiment in a line: LTEA_HepaRG_TGFA: Life Technologies and Expression Analysis (LTEA) Assay for Transforming Growth Factor (TGFA) using HepaRG (AID 2283532). Summed up: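 Differentiated human HepaRG cells, plated 48 h then switched to serum-free induction medium, were exposed in duplicate for 48 h to 8-point half-log series from 100 uM in 0.5% DMSO. TGFA mRNA measured by qRT-PCR, normalized to ACTB/GAPDH/POLR2A, bidirectional fit versus DMSO.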

Read-out in experiment [13]: Tumor necrosis factor receptor 1 (TNFRSF1A), TNFRSF1A (gene 7132)
The experiment in a line: LTEA_HepaRG_TNFRSF1A: Life Technologies and Expression Analysis (LTEA) Assay for Tumor necrosis factor receptor 1 (TNFRSF1A) using HepaRG (AID 2283535). Summed up: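 Expression of TNFRSF1A in human HepaRG liver cells was measured by qRT-PCR 48 h after chemical dosing (maximum 100 uM). Bidirectional curve fitting used 0.5% DMSO as baseline.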

Read-out in experiment [14]: Thyroid Hormone Responsive (THRSP), THRSP (gene 7069)
Put plainly: LTEA_HepaRG_THRSP: Life Technologies and Expression Analysis (LTEA) Assay for Thyroid Hormone Responsive (THRSP) using HepaRG (AID 2283536). The procedure, abridged: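 Differentiated human HepaRG cells were exposed in duplicate for 48 h in serum-free induction medium to eight concentrations (top 100 uM, half-log steps, 0.5% DMSO). Expression was quantified by TaqMan qRT-PCR, normalized to ACTB, GAPDH and POLR2A, with bidirectional fitting against DMSO.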

Read-out in experiment [15]: Cellular tumor antigen p53 (Homo sapiens) (UniProt P04637)
Put plainly: LTEA_HepaRG_TP53: Life Technologies and Expression Analysis (LTEA) Assay for Tumor Protein P53 (TP53) using HepaRG (AID 2283537). Summed up:
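TP53 transcript measured by qRT-PCR, normalized to three housekeeping genes, after 48 h treatment of human HepaRG cultures with chemicals from 100 uM downward in half-log steps (0.5% DMSO vehicle, serum-free induction medium). Up- or down-regulation fitted against DMSO.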

Read-out in experiment [16]: solute carrier (SLC22A1), SLC22A1 (gene 6580)
Put plainly: LTEA_HepaRG_SLC22A1: Life Technologies and Expression Analysis (LTEA) Assay for solute carrier (SLC22A1) using HepaRG (AID 2283524). Summed up: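 Human HepaRG cells were plated 48 h, switched to serum-free induction medium, then exposed in duplicate for 48 h to 8-point half-log series from 100 uM in 0.5% DMSO. SLC22A1 mRNA measured by qRT-PCR, normalized to ACTB/GAPDH/POLR2A, fitted bidirectionally versus DMSO.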

Read-out in experiment [17]: Transforming Growth Factor (TGFB1), TGFB1 (gene 7040)
Put plainly: LTEA_HepaRG_TGFB1: Life Technologies and Expression Analysis (LTEA) Assay for Transforming Growth Factor (TGFB1) Transporter using HepaRG (AID 2283533). The procedure, abridged:
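Expression change of TGFB1 in human HepaRG cells is measured after a 48 h chemical exposure, up to 100 uM in 0.5% DMSO vehicle. Curves are fitted in both directions relative to the DMSO baseline.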

Read-out in the next experiment: TIMP1, TIMP1 (gene 7076)
Put plainly: LTEA_HepaRG_TIMP1: Life Technologies and Expression Analysis (LTEA) Assay for TIMP1 using HepaRG (AID 2283534).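 Also: TaqMan qRT-PCR signal normalized to ACTB GAPDH and POLR2A housekeeping genes.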 Summed up:
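We dosed human liver HepaRG cultures for 48 hours with up to 100 uM test chemical and measured TIMP1 expression by qRT-PCR. Activity in either direction is fitted relative to the 0.5% DMSO vehicle.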

Read-out in experiment [18]: Nuclear factor NF-kappa-B p105 subunit (Homo sapiens) (UniProt P19838)
The experiment in a line: LTEA_HepaRG_NFKB1: Life Technologies and Expression Analysis (LTEA) Assay for Nuclear Factor Kappa B Subunit 1 (NFKB1) using HepaRG (AID 2283521). The procedure, abridged:
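NFKB1 transcript was measured by TaqMan qRT-PCR on Fluidigm arrays, normalised to three housekeeping genes and fitted in both directions against 0.5% DMSO. HepaRG cells were dosed in duplicate for 48 h in serum-free induction medium, eight half-log steps from 100 uM.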

Chain of Signal transducer and activator of transcription 3 (Homo sapiens) (P40763 whole entry, looked up): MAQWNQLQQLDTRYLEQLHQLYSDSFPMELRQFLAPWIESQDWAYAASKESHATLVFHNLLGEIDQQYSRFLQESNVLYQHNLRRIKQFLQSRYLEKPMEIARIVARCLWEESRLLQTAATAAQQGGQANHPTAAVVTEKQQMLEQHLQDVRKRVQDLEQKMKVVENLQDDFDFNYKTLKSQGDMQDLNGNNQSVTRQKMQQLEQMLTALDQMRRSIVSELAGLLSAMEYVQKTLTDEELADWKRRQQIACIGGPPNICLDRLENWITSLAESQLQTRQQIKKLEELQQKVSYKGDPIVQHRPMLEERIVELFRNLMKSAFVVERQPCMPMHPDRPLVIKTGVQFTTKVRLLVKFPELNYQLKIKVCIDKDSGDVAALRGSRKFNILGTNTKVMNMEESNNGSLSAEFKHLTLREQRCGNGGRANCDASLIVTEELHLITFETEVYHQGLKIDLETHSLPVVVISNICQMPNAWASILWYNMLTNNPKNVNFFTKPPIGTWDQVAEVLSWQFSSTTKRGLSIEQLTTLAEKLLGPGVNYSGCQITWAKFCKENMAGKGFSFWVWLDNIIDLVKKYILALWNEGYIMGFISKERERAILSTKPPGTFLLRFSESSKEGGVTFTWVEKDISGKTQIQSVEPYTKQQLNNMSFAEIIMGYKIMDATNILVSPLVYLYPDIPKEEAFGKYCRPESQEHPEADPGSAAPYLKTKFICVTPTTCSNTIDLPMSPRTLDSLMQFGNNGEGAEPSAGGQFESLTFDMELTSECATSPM
Chain of Nuclear factor erythroid 2-related factor 2 (Homo sapiens) (Q16236 whole entry, looked up): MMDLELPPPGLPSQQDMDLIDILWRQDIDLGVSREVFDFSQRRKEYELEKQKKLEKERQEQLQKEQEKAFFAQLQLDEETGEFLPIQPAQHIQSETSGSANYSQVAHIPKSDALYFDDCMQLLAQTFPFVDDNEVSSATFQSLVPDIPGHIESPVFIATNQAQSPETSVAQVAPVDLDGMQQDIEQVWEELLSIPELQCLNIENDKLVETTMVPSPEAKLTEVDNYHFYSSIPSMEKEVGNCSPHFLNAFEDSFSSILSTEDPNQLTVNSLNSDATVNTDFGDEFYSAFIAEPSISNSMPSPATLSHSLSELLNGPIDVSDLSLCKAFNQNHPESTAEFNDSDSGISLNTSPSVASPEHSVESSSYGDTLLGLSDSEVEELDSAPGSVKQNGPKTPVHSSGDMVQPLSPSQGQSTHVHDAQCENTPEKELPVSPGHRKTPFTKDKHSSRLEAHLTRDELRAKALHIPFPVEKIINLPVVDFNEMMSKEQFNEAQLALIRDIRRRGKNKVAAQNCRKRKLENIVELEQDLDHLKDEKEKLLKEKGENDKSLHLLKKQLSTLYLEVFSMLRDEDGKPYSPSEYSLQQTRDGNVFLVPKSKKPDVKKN
Chain of Cellular tumor antigen p53 (Homo sapiens) (P04637 whole entry, looked up): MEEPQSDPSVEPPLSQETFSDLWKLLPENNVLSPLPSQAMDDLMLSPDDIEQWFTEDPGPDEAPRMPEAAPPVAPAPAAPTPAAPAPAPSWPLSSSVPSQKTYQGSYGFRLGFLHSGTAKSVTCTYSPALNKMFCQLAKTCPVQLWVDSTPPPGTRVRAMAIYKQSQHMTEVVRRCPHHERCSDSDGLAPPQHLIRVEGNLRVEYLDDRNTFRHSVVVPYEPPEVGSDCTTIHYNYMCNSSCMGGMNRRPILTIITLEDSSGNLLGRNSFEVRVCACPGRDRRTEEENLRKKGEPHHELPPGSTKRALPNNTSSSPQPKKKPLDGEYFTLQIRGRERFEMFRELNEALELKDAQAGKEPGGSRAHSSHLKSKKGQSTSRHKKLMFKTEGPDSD
Chain of Nuclear factor NF-kappa-B p105 subunit (Homo sapiens) (P19838 whole entry, looked up): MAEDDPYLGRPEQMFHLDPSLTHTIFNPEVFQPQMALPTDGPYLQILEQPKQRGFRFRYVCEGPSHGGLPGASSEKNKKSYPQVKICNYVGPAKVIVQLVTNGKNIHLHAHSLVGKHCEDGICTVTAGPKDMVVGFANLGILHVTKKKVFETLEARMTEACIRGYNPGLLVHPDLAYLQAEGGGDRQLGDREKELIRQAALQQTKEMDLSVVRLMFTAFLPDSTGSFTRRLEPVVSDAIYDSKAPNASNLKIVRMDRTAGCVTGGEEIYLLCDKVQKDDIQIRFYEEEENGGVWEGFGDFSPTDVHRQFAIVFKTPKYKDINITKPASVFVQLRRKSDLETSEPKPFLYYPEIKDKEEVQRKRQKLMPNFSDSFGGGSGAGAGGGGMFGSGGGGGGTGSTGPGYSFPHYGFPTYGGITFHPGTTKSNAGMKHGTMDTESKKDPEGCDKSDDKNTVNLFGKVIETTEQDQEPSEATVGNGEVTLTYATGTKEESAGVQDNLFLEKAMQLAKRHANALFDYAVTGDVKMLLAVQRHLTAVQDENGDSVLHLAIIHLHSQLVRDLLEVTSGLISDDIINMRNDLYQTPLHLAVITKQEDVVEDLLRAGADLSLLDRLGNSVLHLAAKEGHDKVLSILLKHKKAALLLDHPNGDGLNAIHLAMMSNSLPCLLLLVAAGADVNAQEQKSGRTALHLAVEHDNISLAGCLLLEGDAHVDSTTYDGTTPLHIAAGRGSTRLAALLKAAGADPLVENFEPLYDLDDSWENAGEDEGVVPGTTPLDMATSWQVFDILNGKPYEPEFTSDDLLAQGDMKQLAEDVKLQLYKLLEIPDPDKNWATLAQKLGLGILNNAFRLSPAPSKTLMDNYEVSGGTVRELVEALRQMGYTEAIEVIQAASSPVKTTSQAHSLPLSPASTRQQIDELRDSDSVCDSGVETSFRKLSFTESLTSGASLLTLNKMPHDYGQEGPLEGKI

Take `O=C1c2c(O)cccc2Cc2cccc(O)c21`: the outcome was “inactive” in the experiment with MYC, MYC (gene 4609); “inactive” in experiment [1]; “inactive” in [2]; “inactive” in experiment [3]; “inactive” in experiment [4]; “inactive” in experiment [5]. Further, the call in [6], in experiment [7], in [8], in [9], in experiment [10] and in [11] was inactive. Further, the call in [12], in [13], in [14] and in experiment [15] was inactive.

On to `O=C1NC(=O)C(c2ccccc2)(c2ccccc2)N1`, for which the outcome is “inactive” in the experiment with MYC, MYC (gene 4609); “inactive” in [1]; “inactive” in experiment [2]; “inactive” in experiment [3]; “inactive” in experiment [4]; “inactive” in [16]. The result in [5], in [6], in experiment [7], in experiment [8], in [9] and in experiment [10] was inactive. The call in [12], in experiment [17], in [13] and in experiment [14] was inactive. In addition, the AC50 in [11] is 50 µM (active).

In the case of `COC(=O)[C@H]1[C@H]2C[C@@H]3c4[nH]c5cc(OC)ccc5c4CCN3C[C@H]2C[C@@H](OC(=O)c2cc(OC)c(OC)c(OC)c2)[C@@H]1OC`, the half-maximal activity concentration (AC50) with MYC, MYC (gene 4609) is 29.1 µM (active); in experiment [16], 52.8 µM (active); in experiment [7], 42.2 µM (active); in experiment [10], 59 µM (active); in experiment [11] it was 62.8 µM (active); in [14], 28.3 µM (active). For the same compound, the compound was classed as inactive in experiment [1], in experiment [3], in experiment [4], in [5], in [6] and in experiment [8]. The outcome in experiment [9] was “inactive”; in experiment [12], “inactive”; in [17], “inactive”; with TIMP1, TIMP1 (gene 7076), “inactive”; in [13] it was “inactive”; in experiment [15], “inactive”.

As for `CC(=O)O[C@]1(C(C)=O)CC[C@H]2[C@@H]3C=C(Cl)C4=CC(=O)[C@@H]5C[C@@H]5[C@]4(C)[C@H]3CC[C@@]21C`, the AC50 is 9.92 µM (active) with MYC, MYC (gene 4609); 50 µM (active) in [16]; 81.2 µM (active) in experiment [7]; 50 µM (active) in experiment [9]; 76.8 µM (active) in experiment [10]; 50 µM (active) in experiment [11]. The outcome in experiment [2], in experiment [18], in experiment [3], in experiment [4], in experiment [5] and in experiment [6] was inactive. Further, the outcome in [8] was “inactive”; in experiment [12], “inactive”; in [17] it was “inactive”; in the experiment with TIMP1, TIMP1 (gene 7076), “inactive”; in experiment [13], “inactive”; in experiment [14], “inactive”.
